Compounds without any hit were thinned out: in the full panel of roughly 79,000, 15% have a hit. Unmarked numbers belong to inactive results. Active and inactive are the calls of the source. Rule as the data show it: active = growth inhibition above about 70%; inactive = the rest.
Assays:
[1] = NCI Yeast Anticancer Drug Screen. Data for the rad50 strain (AID 155);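 also: 0% = growth of vehicle-only cultures of the same strain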; details: S. cerevisiae rad50 strain growth inhibition, active compounds read high
How it was run: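 DNA repair mutant yeast, compound exposure, growth read-out; inhibition is taken relative to vehicle.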

[2] = NCI Yeast Anticancer Drug Screen. Data for the mec2-1 strain (AID 157); details: S. cerevisiae mec2-1 strain, active compounds read high
How it was run: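 Cells of the genetically defined mec2-1 yeast strain are incubated with test compound. Inhibition of growth is calculated against vehicle-treated controls.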

[3] = NCI Yeast Anticancer Drug Screen. Data for the sgs1 mgt1 strain (AID 161);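 also: 0% = growth of cultures given vehicle only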; details: S. cerevisiae sgs1 mgt1 strain, active compounds read high
How it was run: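 Read-out: growth inhibition vs vehicle controls. Cells: mutant yeast strain deficient in DNA damage repair.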

[4] = NCI Yeast Anticancer Drug Screen. Data for the cln2 rad14 strain (AID 165);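 also: 0% = growth equal to vehicle treated cultures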; details: S. cerevisiae cln2 rad14 strain, active compounds read high
How it was run: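 The screen exposed genetically defined yeast (cln2 rad14) to test compounds and scored growth inhibition relative to vehicle-treated controls.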

[5] = NCI Yeast Anticancer Drug Screen. Data for the bub3 strain (AID 167); details: S. cerevisiae bub3 mutant strain, active compounds read high
How it was run: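 In this screen, a yeast mutant lacking normal mitotic checkpoint function is challenged with compound. Relative growth versus vehicle gives the inhibition value.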

[6] = NCI Yeast Anticancer Drug Screen. Data for the mlh1 rad18 strain (AID 175); details: S. cerevisiae mlh1 rad18 strain growth inhibition, active compounds read high
How it was run: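 Compound-treated yeast growth, normalised to vehicle controls. Strain bears defined DNA repair mutations.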

[7] = at 5.0 µM (retest, dose inferred, filed as 0.5)
[8] = at 50.0 µM (retest, dose inferred, filed as 5.0)

Structure (SMILES) | growth inhibition [1, 7] | growth inhibition [1, 8] | growth inhibition ([1]; at 50.0 µM) | growth inhibition [2, 7] | growth inhibition [2, 8] | growth inhibition ([2]; at 50.0 µM) | growth inhibition [3, 7] | growth inhibition [3, 8] | growth inhibition ([3]; at 50.0 µM) | growth inhibition [4, 7] | growth inhibition [4, 8] | growth inhibition ([4]; at 50.0 µM) | growth inhibition [5, 7] | growth inhibition [5, 8] | growth inhibition ([5]; at 50.0 µM) | growth inhibition [6, 7] | growth inhibition [6, 8] | growth inhibition ([6]; at 50.0 µM)
CC(C)(C)c1cc(Nc2ccc([N+](=O)[O-])cc2[N+](=O)[O-])cc(C(C)(C)C)c1O | 4% | 99% (active) | -14.9% | 7% | 100% (active) | 14.3% | 6% | 99% (active) | 10.4% | -1% | 99% (active) | -45.6% | 8% | 99% (active) | -0.9% | -1% | 99% (active) | 8.45%
Nc1cc2[nH]c(=O)c3cc(Cl)ccc3c2cc1Cl | 83% (active) | 94% (active) | 89.8% (active) | 7% | 79% (active) | -3.35% | 26% | 86% (active) | 47.6% | 8% | 58% | -24.2% | 8% | 59% | -5.15% | 65% | 95% (active) | 61.2%
Cc1cc(NC(=S)SCc2ccc(Cl)cc2)ccc1Br | 35% | 98% (active) | 91.3% (active) | 26% | 99% (active) | 92.7% (active) | 47% | 99% (active) | 91.3% (active) | 37% | 99% (active) | 88.8% (active) | 55% | 100% (active) | 91.2% (active) | 25% | 99% (active) | 91.2% (active)
Cn1c(C2CCC(=O)N2Cc2ccccc2)n[nH]c1=S (configuration not stated) | 1% | 0% | 55.5% | -1% | -3% | 22.4% | 4% | -2% | 74.4% (active) | 2% | 3% | -1.85% | 3% | -2% | 62.5% | 1% | -4% | 89.5% (active)
O=NNc1ccc(Sc2ccc3ccccc3c2)cn1 | 21% | 41% | 21.5% | 24% | 36% | 12.2% | 20% | 27% | 19.1% | 32% | 43% | 24.8% | 30% | 37% | 35% | 25% | 47% | 51.5%
CC(=O)OC1CCCCCCCCCCC12OCCO2 (configuration not stated) | 23% | 96% (active) | 30% | 5% | 98% (active) | 63% | 20% | 99% (active) | 73.5% (active) | 1% | 96% (active) | 63.6% | 1% | 96% (active) | 83% (active) | 10% | 96% (active) | 92% (active)
O=C1C(c2ccc(Br)cc2)=[N+]([O-])c2ccccc21 | 9% | 94% (active) | 93.5% (active) | 12% | 84% (active) | 87.3% (active) | 10% | 94% (active) | 93.8% (active) | -4% | 47% | 85.5% (active) | 19% | 94% (active) | 96.4% (active) | 11% | 91% (active) | 95.8% (active)
O=C(Nc1ccc(Br)cc1)c1cc(Br)c(O)c(Br)c1O | 21% | 99% (active) | 58.1% | 9% | 99% (active) | 98.8% (active) | 29% | 99% (active) | 59.9% | -5% | 99% (active) | 92.2% (active) | 11% | 99% (active) | 98.4% (active) | 24% | 99% (active) | 98% (active)
CC(C)N1C(=O)c2ccccc2S1(Cl)c1ccccc1 (configuration not stated) | 2% | 0% | 97.5% (active) | -6% | 6% | 96.8% (active) | 4% | -3% | 94.5% (active) | -2% | 2% | 88.2% (active) | -7% | -6% | 98.5% (active) | -2% | 4% | 98.3% (active)

Source: PubChem BioAssay (NCI)
